Measurements: ChEMBL document CHEMBL3988442, “University of Dundee, Small-Polar-MMV Screening Library” (2021)
Out of some 48,000 compounds screened, about 13,000 (27%) showed an effect of 50% or more. This is one part of the list.

The compounds below were run on Wolbachia pipientis (assay: Anti-Wolbachia Cell-Based Screen). Settings: 5 µM.
Format: functional
Set-up: scale not given: in the data most compounds retested in dose-response had high values
For O=C(c1ccc2nccn2c1)N1CCC(CCn2cccn2)CC1, the “Percent Effect” value was -0.54%.
With COC(=O)CC(NC(=O)CCCn1cccn1)c1ccc(Cl)cc1 (stereo not drawn) the “Percent Effect” value was -43.24%.
Cc1cc(=O)[nH]c(-n2nc(C)c(CCC(=O)NCc3ccco3)c2C)n1 was tested, and the “Percent Effect” value was 133%.
Fc1ccc(-c2n[nH]cc2-c2ccnc(NCCN3CCCC3)n2)cc1 was tested, and the “Percent Effect” value was 7.952%.
With CCC(Nc1nc(C(C)C)nc2c1cnn2C)c1ccncc1 (stereo not drawn) the “Percent Effect” value was -4.681%.
In the case of O=C(Nc1ccc2c(c1)OCCO2)N1CCCN(Cc2cccs2)CC1, the “Percent Effect” value is reported as -12.77%.
In the case of O=C(NCC1CC1)[C@@H]1CCO[C@@H]2CCN(c3ncccn3)C[C@@H]21.O=C(O)C(F)(F)F, the “Percent Effect” value is reported as -3.49%.
With CNC(=O)[C@H]1C[C@H]2OCC[C@H]2N(Cc2ccc(C)o2)C1.O=C(O)C(F)(F)F the “Percent Effect” value was -19.44%.
With Cc1ccc(CCCC(=O)N2CC(=O)Nc3cccnc32)s1 the “Percent Effect” value was -7.748%.
In the case of Cc1c[nH]nc1C1CCCN1Cc1ccncc1 (stereo not drawn), the “Percent Effect” value is reported as 100.6%.
For NC(=O)COc1cccc(C(=O)N2CCCC(n3cccn3)C2)c1 (stereo not drawn), the “Percent Effect” value was -6.954%.
In the case of CCN1CCN(Cc2nc(CCc3ccccc3)n[nH]2)CC1, the “Percent Effect” value is reported as 14.2%.
For Cc1c(C(=O)N(C)CC(C)O)sc2nc(C(F)(F)F)ccc12 (stereo not drawn), the “Percent Effect” value was 9.483%.
For CS(=O)(=O)N1CC[C@]2(O)CCN(c3cc(C#N)ccn3)C[C@@H]2C1, the “Percent Effect” value was -2.197%.
In the case of O=C(NCc1cccnc1-n1cccn1)C1CC(=O)N(CC2CC2)C1 (stereo not drawn), the “Percent Effect” value is reported as -9.395%.
In the case of CC1=Nc2c(c(O)nn2C(C)C)C(c2cn(C)nc2C)S1 (stereo not drawn), the “Percent Effect” value is reported as 105.3%.
For Cc1nc(N(C)C)nc(N2CCC3(CC2)CNC(=O)O3)c1C, the “Percent Effect” value was 97.26%.
Cc1nc(CN2CC[C@@H](OCC3CC3)[C@@H]2Cc2cccnc2)cs1.O=C(O)C(F)(F)F.O=C(O)C(F)(F)F was tested, and the “Percent Effect” value was 96.59%.
In the case of CC(NC(=O)c1coc(COc2cccc(F)c2)n1)c1nnc(N)s1 (stereo not drawn), the “Percent Effect” value is reported as -13.23%.
In the case of O=C(NCCc1ccsc1)c1ccoc1, the “Percent Effect” value is reported as 7.959%.
In the case of CN(C)CC1(O)CCCN(C(=O)Cn2nc3ccccc3n2)CC1 (stereo not drawn), the “Percent Effect” value is reported as -26.73%.
CS(=O)(=O)CCC(=O)NC1CC(c2ccccc2Cl)C1 (stereo not drawn) was tested, and the “Percent Effect” value was -3.689%.
COc1ccc2nc(CNC(=O)c3cc(C(C)C)no3)[nH]c2c1 was tested, and the “Percent Effect” value was -7.08%.
With CC(=O)N1CCC(Oc2ccc(C#N)cc2)CC1 the “Percent Effect” value was -9.565%.
In the case of O=C(C1CC(F)(F)C1)N1C[C@@H]2CN(CC3CC3)CCO[C@@H]2C1.O=C(O)C(F)(F)F, the “Percent Effect” value is reported as 110.9%.
With COCc1noc(-c2nn(-c3ccccc3F)c3c2CCC3)n1 the “Percent Effect” value was -4.596%.
Cc1ccc(NC(=O)CN2CCCNC2=O)c(SC(F)(F)F)c1 was tested, and the “Percent Effect” value was -6.443%.
With COc1ccccc1C(=O)N1CCN(CCc2scnc2C)CC1 the “Percent Effect” value was -5.378%.
For CCOc1ncccc1CNS(=O)(=O)N1CCOCC1, the “Percent Effect” value was -0.8612%.
Cc1ccc(CC(=O)N2CSCC2C(=O)N(C)Cc2ccco2)o1 (stereo not drawn) was tested, and the “Percent Effect” value was 8.524%.
For CCc1nc(CN2CCN(C(=O)C3CCCCC3)CC2)cs1, the “Percent Effect” value was 4.149%.
With Cc1cc(-c2cc(N)c(=O)n(CC(=O)NC3CCCCC3)n2)c(C)o1 the “Percent Effect” value was 117.4%.
With CC(C)(C)OCC1CN(Cc2cccs2)S(=O)(=O)c2cnccc2O1 (stereo not drawn) the “Percent Effect” value was 118.6%.
CCOCC1CN(C)Cc2cnn(CC3CCCC3)c21.O=C(O)C(F)(F)F.O=C(O)C(F)(F)F (stereo not drawn) was tested, and the “Percent Effect” value was 4.173%.
Cc1cccc(CNc2cc(C3CCCNC3)ccn2)n1.Cl (stereo not drawn) was tested, and the “Percent Effect” value was 115.3%.
CC(C)OCCC1CCCCN1S(C)(=O)=O (stereo not drawn) was tested, and the “Percent Effect” value was 3.961%.
CC(=O)NCC1CCN(Cc2nc(C3CC3)no2)CC1 was tested, and the “Percent Effect” value was 21.76%.
With O=C(CC1CCc2ccccc21)NCCSc1cnn[nH]1 (stereo not drawn) the “Percent Effect” value was -1.678%.
In the case of O=C(NCCCn1cccn1)C1(c2ccc(F)cc2)CC1, the “Percent Effect” value is reported as -8.161%.
Cc1nn(C)c(N(C)C)c1CNCCC(=O)NC1CCCCC1 was tested, and the “Percent Effect” value was 122.8%.
For COCCN1C(=O)CO[C@H]2CN(Cc3ccccc3Cl)C[C@@H]21, the “Percent Effect” value was 128.8%.
For O=C(NCCc1coc(-c2ccc(F)cc2)n1)NC1CCC(O)CC1 (stereo not drawn), the “Percent Effect” value was 2.186%.
With Cc1cc(N(C)CCCn2cccn2)nc(N)n1 the “Percent Effect” value was 93.8%.
With Nc1nc(CNc2nccc(CCC(F)(F)F)n2)cs1 the “Percent Effect” value was 0.6104%.
In the case of COCC(O)CNC(=O)c1coc(COc2ccc3sc(C)nc3c2)n1 (stereo not drawn), the “Percent Effect” value is reported as -2.868%.
With CCCc1cc(NC(=O)c2ccc(Cl)c(N3CCNC3=O)c2)n[nH]1 the “Percent Effect” value was 5.533%.
With CNC(=O)CCc1cc(C)nc(C2CCN(c3cnccn3)CC2)c1 the “Percent Effect” value was 163%.
For COCC(=O)NCc1cnc(C)nc1-c1cn(C)c2ccc(OC)cc12, the “Percent Effect” value was 67.07%.
COc1c(F)cc(CN2CCCC3(CC2)CNC(=O)O3)cc1Cl (stereo not drawn) was tested, and the “Percent Effect” value was -2.576%.
For CC(=O)N1CCCN(Cc2csc(C)n2)c2ccccc21, the “Percent Effect” value was 0.8232%.
CN(C)C(=O)NCc1nnn2c1CN(CC1CCOCC1)CCC2.O=C(O)C(F)(F)F was tested, and the “Percent Effect” value was 4.127%.
Cc1cc(C(=O)NC2(c3ccc(Br)cc3)CC2)n(C)n1 was tested, and the “Percent Effect” value was 77.44%.
For COc1nccnc1N1CCN(Cc2cccc(C)c2)C(=O)C1, the “Percent Effect” value was -1.846%.
COc1ccccc1C(=O)NC[C@H]1COCc2nc3c(C)cccc3n21 was tested, and the “Percent Effect” value was -7.945%.
With CC(C)C(C)(O)CNc1cccc(F)c1C#N (stereo not drawn) the “Percent Effect” value was 29.17%.
O=C(c1ccco1)N1CCC(n2nc(-c3cccs3)ccc2=O)CC1 was tested, and the “Percent Effect” value was 64.54%.
With c1ccc2oc(CCCN3CCOC(Cn4cncn4)C3)nc2c1 (stereo not drawn) the “Percent Effect” value was 115.2%.
For CCCc1cc(NCc2cc(C)on2)n2nccc2n1, the “Percent Effect” value was 18.67%.
Cc1ccc(-c2noc(CN3CCC(c4ccn[nH]4)CC3)n2)cc1 was tested, and the “Percent Effect” value was -38.16%.
For CCn1c(C)nnc1SCCNC(=O)c1cccc2ccnn12, the “Percent Effect” value was -3.845%.
For O=C(Nc1nncs1)NC1CCc2ccccc21 (stereo not drawn), the “Percent Effect” value was -2.226%.
With COc1ccc(Cc2ncc3c(n2)CN(C(=O)C2COCCO2)C3)cc1 (stereo not drawn) the “Percent Effect” value was -5.777%.
For O=C(C1=CCCC1)N1C[C@@H]2COC[C@]2(COCC2CC2)C1, the “Percent Effect” value was 119%.
Cc1ccc(CN2CCc3c(CN(C)C)n[nH]c3C2)s1.O=C(O)C(F)(F)F.O=C(O)C(F)(F)F was tested, and the “Percent Effect” value was -7.014%.
Cn1cc(C(=O)NC[C@@H]2OC[C@H]3CN(S(C)(=O)=O)CC[C@H]32)cn1 was tested, and the “Percent Effect” value was -9.663%.
CN(Cc1cc(-c2ccccc2)no1)CC1CCCN1c1cccnn1 (stereo not drawn) was tested, and the “Percent Effect” value was 1.009%.
O=C(c1ccc[nH]1)N1CCc2nnc(Cn3cccc3)n2CC1 was tested, and the “Percent Effect” value was 104.6%.
In the case of Cc1ccc(C(=O)N2CCSCC2)cc1NC(=O)NCC1CCC1, the “Percent Effect” value is reported as -32.66%.
In the case of COc1cccc(NC(=O)NCC(C)(O)CCSC)c1OC (stereo not drawn), the “Percent Effect” value is reported as -0.9088%.
For CC1CCCCN1Cc1nc(Cc2ccccc2)no1 (stereo not drawn), the “Percent Effect” value was -14.27%.
With O=C1NCc2ccccc2CC12CCCN(CCCc1ccccc1)C2 (stereo not drawn) the “Percent Effect” value was 107.4%.
With Cc1noc(C2CCN(CC(=O)N3CCNC(=O)C3)CC2)n1 the “Percent Effect” value was -10.42%.
O=C(NCCNC(=O)N1CCC(c2ccccc2)C1)C1CC1 (stereo not drawn) was tested, and the “Percent Effect” value was -9.135%.
With CC(C)(C)S(=O)(=O)c1ccc(N2CCN(c3ccccn3)CC2)nn1 the “Percent Effect” value was 14.84%.
In the case of CCOC(=O)c1sc2ccsc2c1CNC(=O)CC, the “Percent Effect” value is reported as 11.82%.
Cc1nc(CN2CCCn3cnc(COCC4CC4)c3C2)cs1.O=C(O)C(F)(F)F was tested, and the “Percent Effect” value was -1.787%.
In the case of CCn1nccc1C(=O)NC(Cn1cccn1)C(C)(C)C (stereo not drawn), the “Percent Effect” value is reported as 98.31%.
With CCCNC(=O)CCNC(=O)N1CCC(=Cc2ccccc2)CC1 the “Percent Effect” value was 1.443%.
CCOCC(=O)N1CCC(Cc2nnc(SC)n2C)CC1 was tested, and the “Percent Effect” value was 5.722%.
For Cc1cn(CC(=O)NC2CCN(CC3CC3)CC2)c2ccccc12, the “Percent Effect” value was -11.31%.
For Cc1ccc(-c2ncc(CNc3cnccc3CO)s2)o1, the “Percent Effect” value was 8.317%.
COc1ccc2c(CN3CCN(Cc4cccc(F)c4)CC3)n[nH]c2c1 was tested, and the “Percent Effect” value was 2.522%.
With COc1ccc(OC)c(C2CCN(c3ccc4cc[nH]c4n3)C2)c1 (stereo not drawn) the “Percent Effect” value was 5.101%.
In the case of COc1ccc(S(=O)(=O)NCCCc2ccc(N(C)C)cc2)cc1Cl, the “Percent Effect” value is reported as 10.52%.
CN(Cc1ccc2c(c1)OCO2)Cc1nc(-c2ccco2)no1 was tested, and the “Percent Effect” value was 2.905%.
Cc1cnn(C2CN(Cc3nc(-c4ccccc4C)no3)C2)c1 was tested, and the “Percent Effect” value was 81.63%.
With CC(=O)N1CCN(Cc2cccc3c2sc2ccccc23)CC(O)C1 (stereo not drawn) the “Percent Effect” value was -0.8612%.
Cc1cc(C)nc(NC2CCOC3(CCCC3)C2)n1 (stereo not drawn) was tested, and the “Percent Effect” value was -13.03%.
In the case of CC(C)N1CC(c2ncc(-c3ccc4c(c3)OCCO4)[nH]2)CC1=O (stereo not drawn), the “Percent Effect” value is reported as 5.292%.
With CN(Cc1ccsc1)C(=O)Nc1ccc(S(=O)(=O)N(C)C)cc1 the “Percent Effect” value was 5.237%.
With Cc1occc1C(=O)N1CCCC2(CCN(c3ccccc3)C2=O)C1 (stereo not drawn) the “Percent Effect” value was 4.886%.
In the case of O=C1NCC(C(=O)N(Cc2cccc(Br)c2)C2CC2)N1 (stereo not drawn), the “Percent Effect” value is reported as 3.322%.
CC(C)=CCN1CC2(CCN(Cc3ncc[nH]3)CC2)CC1=O was tested, and the “Percent Effect” value was -7.691%.
With Cc1cc(C(=O)NCc2csc(N(C)C)n2)c2ccc(C)c(C)c2n1 the “Percent Effect” value was 2.506%.
With CC(C)NC(=O)CCNC(=O)Nc1cccc(-c2nccn2C)c1 the “Percent Effect” value was -18.82%.
For CN(C)CCN1C[C@@H]2CN(C(=O)C3CC=CC3)C[C@@H]2C1=O, the “Percent Effect” value was -2.917%.
Cc1n[nH]c(C)c1C1CCCN1C(=O)NCC(=O)NC(C)(C)C (stereo not drawn) was tested, and the “Percent Effect” value was -8.161%.
With c1ccc(Cc2noc(-c3ccc(NCC4CCCOC4)nc3)n2)cc1 (stereo not drawn) the “Percent Effect” value was 130.1%.
With Nc1nc2c(c(NCc3ccc(C(=O)N4CCCC4)cc3)n1)CCCC2 the “Percent Effect” value was -8.867%.
c1csc(-c2noc(CN3CCc4cncnc4C3)n2)c1 was tested, and the “Percent Effect” value was 93.12%.
CN1CC(C(=O)NC(C)(C)CNC(=O)OC(C)(C)C)CC1=O (stereo not drawn) was tested, and the “Percent Effect” value was -3.275%.
With Cn1cc(CNCCC(=O)NCc2ccccc2)c(-c2cccnc2)n1 the “Percent Effect” value was -3.655%.
For Cc1cccc(Oc2ccccc2CNC(=O)C2CCC(=O)NC2)c1 (stereo not drawn), the “Percent Effect” value was 96.69%.
For CC(Oc1ccccc1C#N)C(=O)NC1CC1 (stereo not drawn), the “Percent Effect” value was 12.68%.
Cc1cccc(S(=O)(=O)N2C[C@@H]3OCCN(C(C)C)[C@@H]3C2)c1 was tested, and the “Percent Effect” value was -15.31%.
Cc1nccn1-c1cc(CNC(=O)CCC2CCCO2)ccn1 (stereo not drawn) was tested, and the “Percent Effect” value was 10.65%.
In the case of O=C(NC(CN1CCCC1)c1ccccc1)c1c(O)cc(F)cc1F (stereo not drawn), the “Percent Effect” value is reported as -3.42%.
CS(=O)(=O)N1CCO[C@H]2[C@@H](Oc3ncccc3F)CC[C@@H]21.O=C(O)C(F)(F)F was tested, and the “Percent Effect” value was 100.8%.
